The source holds several records for some structures; these can differ, active in one and inactive in another. Calls of active or inactive are those of the source. The calls were made as follows: active = hit-call score of the fitted dose curve at least 0.9, where 1 is the maximum; inactive = score below 0.9.

Read-out in the first test: Decorin, DCN (gene 1634)
Put plainly: BSK_MyoF_Decorin: BioMAP Diversity Plus: MyoF Assay for Decorin Biomarker Activity (AID 2284265). The note with it: primary human lung fibroblasts. The method, boiled down:
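Lung fibroblast cultures, 24 h chemical exposure. Decorin by ELISA, positive fitting direction, DMSO baseline.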
Consider `CCCCCCCCCCCCN(C)C`, for which the result was inactive.

In the case of `CC(C=O)Cc1ccc2c(c1)OCO2` (centres undefined), the outcome was inactive.

On to `CCOC(=O)C(SP(=S)(OC)OC)c1ccccc1` (centres undefined), for which the result was inactive.

For `N#CCCC(Br)(C#N)CBr` (centres undefined), the result was inactive.

For orientation: AC50 means the concentration giving half of the maximal activity seen. Turning to `CCOP(=O)(OCC)OC(=CCl)c1ccc(Cl)cc1Cl`, the AC50 was 20 µM (active).

For the compound `[Cl][Sn]([c]1ccccc1)([c]1ccccc1)[c]1ccccc1`, the AC50 is 0.167 µM (active).

Take `CCOP(=S)(OCC)OP(=S)(OCC)OCC`: the result was inactive.

Regarding `O=C(O)COc1cc(Cl)c(Cl)cc1Cl`, the outcome was inactive.

On to `CCCCN(CCCC)C(=S)[S-].CCCCN(CCCC)C(=S)[S-].[Ni+2]`, for which the outcome was inactive.

As for `NC(=O)CCl`, the result was inactive.

Take `C=CC(Cl)CCl` (centres undefined): the outcome was inactive.

Turning to `C#CCOC(=O)/C=C(C)/C=C/CC(C)CCCC(C)C` (centres undefined), the outcome was inactive.

On to `O=C(CCl)NCO`, for which the outcome was inactive.

Turning to `CCOC(=O)CCN(SN(C)C(=O)Oc1cccc2c1OC(C)(C)C2)C(C)C`, the outcome was inactive.

As for `OC(Cc1ccccc1Cl)(Cn1cncn1)C1(Cl)CC1` (centres undefined), the outcome was inactive.

As to `Cc1cc(Cl)ccc1OC(C)C(=O)O` (centres undefined), the result was inactive.

Take `O=S(=O)(c1ccc(Cl)cc1)c1cc(Cl)c(Cl)cc1Cl`: the result was inactive.

Consider `CC(C)(COCC1CO1)COCC1CO1` (centres undefined), for which the result was inactive.

In the case of `O=[N+]([O-])c1ccc(Nc2ccccc2)cc1`, the result was inactive.

Take `CC1(C)[C@H](C(=O)O[C@H](C#N)c2cccc(Oc3ccccc3)c2)[C@@H]1/C=C(\Cl)C(F)(F)F`: the result was inactive.

`Nc1ccc(N)cc1`: the outcome was inactive.

With `Cc1cc(C(C)(C)c2ccc(O)c(C)c2)ccc1O`, the outcome was inactive.

Take `c1ccc2sc(SNC3CCCCC3)nc2c1`: the result was inactive.

As to `CCN(CC)C(=O)C(Cl)=C(C)OP(=O)(OC)OC`, the result was inactive.

As for `CCOC(=O)CC(=O)CCl`, the result was inactive.

For the compound `O=c1oc2ccccc2c(O)c1C(CC(O)c1ccc(-c2ccc(Br)cc2)cc1)c1ccccc1` (centres undefined), the AC50 was 9.45 µM (active).

Read-out in the next test: not listed separately
Put plainly: BSK_MyoF_SRB: Viability Assessment in the BioMAP Diversity Plus: MyoF Assay (AID 2284267).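 Also: total protein by SRB absorbance in parallel cultures as cytotoxicity measure.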 As to conditions: primary human lung fibroblasts. The essentials:
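Read-out is SRB absorbance at 560 nm, reflecting total protein in parallel lung fibroblast cultures harvested 24 h after compound addition. Cells were TCA-fixed (10%) and stained with 0.1% SRB; activity is referenced to DMSO.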
Consider `CCCCCCCCCCCCN(C)C`, for which the outcome was inactive.

Turning to `CC(C=O)Cc1ccc2c(c1)OCO2` (centres undefined), the result was inactive.

Consider `CCOC(=O)C(SP(=S)(OC)OC)c1ccccc1` (centres undefined), for which the result was inactive.

With `CCOP(=S)(OCC)OP(=S)(OCC)OCC`, the outcome was inactive.

Turning to `CCOC(=O)CCN(SN(C)C(=O)Oc1cccc2c1OC(C)(C)C2)C(C)C`, the result was inactive.

With `Cc1cc(Cl)ccc1OC(C)C(=O)O` (centres undefined), the result was inactive.

On to `O=S(=O)(c1ccc(Cl)cc1)c1cc(Cl)c(Cl)cc1Cl`, for which the outcome was inactive.

With `O=[N+]([O-])c1ccc(Nc2ccccc2)cc1`, the outcome was inactive.

For the compound `Nc1ccc(N)cc1`, the outcome was inactive.

For `c1ccc2sc(SNC3CCCCC3)nc2c1`, the outcome was inactive.

Read-out in another test: Matrix Metallopeptidase 1 (MMP1), MMP1 (gene 4312)
Kind of test: BSK_MyoF_MMP1: BioMAP Diversity Plus: MyoF Assay for Matrix Metallopeptidase 1 (MMP1) Biomarker Activity (AID 2284268). The note with it: primary human lung fibroblasts. The essentials: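 MMP1 measured by ELISA 24 h after dosing primary human lung fibroblasts; cytotoxicity checked in parallel cultures by sulforhodamine B total-protein staining read at 560 nm.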
On to `CCCCCCCCCCCCN(C)C`, for which the result was inactive.

With `CC(C=O)Cc1ccc2c(c1)OCO2` (centres undefined), the result was inactive.

For the compound `CCOC(=O)C(SP(=S)(OC)OC)c1ccccc1` (centres undefined), the outcome was inactive.

As for `N#CCCC(Br)(C#N)CBr` (centres undefined), the result was inactive.

On to `CCOP(=O)(OCC)OC(=CCl)c1ccc(Cl)cc1Cl`, for which the AC50 is 31.7 µM (active).

`[Cl][Sn]([c]1ccccc1)([c]1ccccc1)[c]1ccccc1`: the AC50 was 0.423 µM (active).

On to `CCOP(=S)(OCC)OP(=S)(OCC)OCC`, for which the result was inactive.

On to `O=C(O)COc1cc(Cl)c(Cl)cc1Cl`, for which the result was inactive.

For the compound `CCCCN(CCCC)C(=S)[S-].CCCCN(CCCC)C(=S)[S-].[Ni+2]`, the result was inactive.

In the case of `NC(=O)CCl`, the result was inactive.

Turning to `C=CC(Cl)CCl` (centres undefined), the result was inactive.

In the case of `C#CCOC(=O)/C=C(C)/C=C/CC(C)CCCC(C)C` (centres undefined), the result was inactive.

Turning to `O=C(CCl)NCO`, the result was inactive.

For the compound `CCOC(=O)CCN(SN(C)C(=O)Oc1cccc2c1OC(C)(C)C2)C(C)C`, the outcome was inactive.

Consider `OC(Cc1ccccc1Cl)(Cn1cncn1)C1(Cl)CC1` (centres undefined), for which the result was inactive.

Take `Cc1cc(Cl)ccc1OC(C)C(=O)O` (centres undefined): the outcome was inactive.

Take `O=S(=O)(c1ccc(Cl)cc1)c1cc(Cl)c(Cl)cc1Cl`: the AC50 was 20 µM (active).

For `CC(C)(COCC1CO1)COCC1CO1` (centres undefined), the outcome was inactive.

On to `O=[N+]([O-])c1ccc(Nc2ccccc2)cc1`, for which the outcome was inactive.

With `CC1(C)[C@H](C(=O)O[C@H](C#N)c2cccc(Oc3ccccc3)c2)[C@@H]1/C=C(\Cl)C(F)(F)F`, the AC50 is 3.39 µM (active) and the outcome was inactive.

Consider `Nc1ccc(N)cc1`, for which the outcome was inactive.

As for `Cc1cc(C(C)(C)c2ccc(O)c(C)c2)ccc1O`, the AC50 is 15.7 µM (active).

As to `c1ccc2sc(SNC3CCCCC3)nc2c1`, the outcome was inactive.

For the compound `CCN(CC)C(=O)C(Cl)=C(C)OP(=O)(OC)OC`, the outcome was inactive.

For `CCOC(=O)CC(=O)CCl`, the outcome was inactive.

For the compound `O=c1oc2ccccc2c(O)c1C(CC(O)c1ccc(-c2ccc(Br)cc2)cc1)c1ccccc1` (centres undefined), the result was inactive.

Read-out in another test: TIMP metallopeptidase inhibitor 1 (TIMP1), TIMP1 (gene 7076)
Kind of test: BSK_MyoF_TIMP1: BioMAP Diversity Plus: MyoF Assay for TIMP metallopeptidase inhibitor 1 (TIMP1) Biomarker Activity (AID 2284269). As to conditions: primary human lung fibroblasts. The method, boiled down: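 ELISA read-out of TIMP-1 from primary human lung fibroblast cultures 24 h after compound dosing; gain of signal relative to DMSO vehicle baseline defines activity.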
In the case of `CCCCCCCCCCCCN(C)C`, the result was inactive.

Take `CC(C=O)Cc1ccc2c(c1)OCO2` (centres undefined): the outcome was inactive.

Regarding `CCOC(=O)C(SP(=S)(OC)OC)c1ccccc1` (centres undefined), the outcome was inactive.

With `N#CCCC(Br)(C#N)CBr` (centres undefined), the AC50 was 20 µM (active).

In the case of `CCOP(=O)(OCC)OC(=CCl)c1ccc(Cl)cc1Cl`, the result was inactive.

As for `[Cl][Sn]([c]1ccccc1)([c]1ccccc1)[c]1ccccc1`, the AC50 was 0.355 µM (active).

Consider `CCOP(=S)(OCC)OP(=S)(OCC)OCC`, for which the outcome was inactive.

In the case of `O=C(O)COc1cc(Cl)c(Cl)cc1Cl`, the result was inactive.

Take `CCCCN(CCCC)C(=S)[S-].CCCCN(CCCC)C(=S)[S-].[Ni+2]`: the result was inactive.

On to `NC(=O)CCl`, for which the outcome was inactive.

With `C=CC(Cl)CCl` (centres undefined), the AC50 was 0.061 µM (active).

Turning to `C#CCOC(=O)/C=C(C)/C=C/CC(C)CCCC(C)C` (centres undefined), the outcome was inactive.

For `O=C(CCl)NCO`, the result was inactive.

Regarding `CCOC(=O)CCN(SN(C)C(=O)Oc1cccc2c1OC(C)(C)C2)C(C)C`, the outcome was inactive.

Consider `OC(Cc1ccccc1Cl)(Cn1cncn1)C1(Cl)CC1` (centres undefined), for which the result was inactive.

`Cc1cc(Cl)ccc1OC(C)C(=O)O` (centres undefined): the outcome was inactive.

Regarding `O=S(=O)(c1ccc(Cl)cc1)c1cc(Cl)c(Cl)cc1Cl`, the result was inactive.

As for `CC(C)(COCC1CO1)COCC1CO1` (centres undefined), the outcome was inactive.

As to `O=[N+]([O-])c1ccc(Nc2ccccc2)cc1`, the outcome was inactive.

`CC1(C)[C@H](C(=O)O[C@H](C#N)c2cccc(Oc3ccccc3)c2)[C@@H]1/C=C(\Cl)C(F)(F)F`: the result was inactive.

Consider `Nc1ccc(N)cc1`, for which the outcome was inactive.

Turning to `Cc1cc(C(C)(C)c2ccc(O)c(C)c2)ccc1O`, the result was inactive.

Take `c1ccc2sc(SNC3CCCCC3)nc2c1`: the result was inactive.

As to `CCN(CC)C(=O)C(Cl)=C(C)OP(=O)(OC)OC`, the result was inactive.

For the compound `CCOC(=O)CC(=O)CCl`, the outcome was inactive.

Consider `O=c1oc2ccccc2c(O)c1C(CC(O)c1ccc(-c2ccc(Br)cc2)cc1)c1ccccc1` (centres undefined), for which the AC50 is 7.83 µM (active).

These data come from PubChem BioAssay (EPA / NIEHS).
